Results published in the supplement of paper PMC3334620.
The full ranking holds about 33,000 sequences; the median of “E-score (-0.5 to 0.5)” is about -0.016, and the highest 2% start at about 0.3. The entries come from a sample that favours the highest values as a whole.

What follows are sequences tested against T1, Yer184c (UniProt P39961) (assay: PBM E-score (8-mer binding enrichment) (E-score (-0.5 to 0.5)); higher = stronger / more preferred TF binding). Settings: protein concentration: 100 nM; construct: GST-full length.
T1 sequence: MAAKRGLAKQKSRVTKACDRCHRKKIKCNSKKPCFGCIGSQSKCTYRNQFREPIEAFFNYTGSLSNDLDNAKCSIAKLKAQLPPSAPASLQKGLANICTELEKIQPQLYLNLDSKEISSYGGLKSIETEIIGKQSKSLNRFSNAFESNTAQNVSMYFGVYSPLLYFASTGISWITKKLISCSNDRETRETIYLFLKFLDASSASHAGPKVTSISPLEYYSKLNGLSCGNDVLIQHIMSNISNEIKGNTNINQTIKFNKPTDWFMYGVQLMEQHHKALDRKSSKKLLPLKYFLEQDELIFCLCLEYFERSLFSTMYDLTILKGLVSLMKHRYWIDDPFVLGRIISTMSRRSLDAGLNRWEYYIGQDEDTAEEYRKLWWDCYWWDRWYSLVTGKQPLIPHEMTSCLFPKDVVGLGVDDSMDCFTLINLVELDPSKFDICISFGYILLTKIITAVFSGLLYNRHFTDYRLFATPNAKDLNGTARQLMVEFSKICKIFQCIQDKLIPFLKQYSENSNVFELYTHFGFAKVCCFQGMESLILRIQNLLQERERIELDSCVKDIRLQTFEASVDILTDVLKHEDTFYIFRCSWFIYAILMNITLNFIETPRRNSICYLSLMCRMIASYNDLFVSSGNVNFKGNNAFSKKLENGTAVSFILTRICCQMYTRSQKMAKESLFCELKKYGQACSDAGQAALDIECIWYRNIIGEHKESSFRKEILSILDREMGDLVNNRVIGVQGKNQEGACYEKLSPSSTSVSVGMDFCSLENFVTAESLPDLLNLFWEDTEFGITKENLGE
Protocol: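 Universal 'all 10-mer' protein binding microarrays (Agilent AMADID 015681) probed with GST-tagged S. cerevisiae TFs (full-length or DBD) made by in vitro transcription/translation (PURExpress), about 100-200 nM. Bound TF was detected with fluorescent anti-GST. Each ungapped 8-mer (which stands for itself and its reverse complement) is scored by the PBM enrichment score (E-score), a modified Wilcoxon-Mann-Whitney statistic from -0.5 to +0.5, computed with the Universal PBM Analysis Suite. Scale: above 0.35 generally sequence-specific binding.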

In order of rising “PBM E-score” value:
1. CCCTCATA  -0.288
2. AATGCAAT  -0.256
3. CAAGGGTA  -0.254
4. CCCCAAAG  -0.253
5. AAAGGGCA  -0.226
6. CCCAAGTC  -0.223
7. GGAGTACC  -0.219
8. AGATTCCT  -0.215
9. AAGCAGTA  -0.209
10. CACTTCTG  -0.207
11. GGTGCAGA  -0.206
12. CTCTCGTA  -0.204
13. AGAGGTTG  -0.19
14. GGGATAGA  -0.186
15. TCTGCGAA  -0.186
16. CAACAGCG  -0.182
17. GGACCCAC  -0.182
18. CCTCCTTA  -0.179
19. CGGAGCCC  -0.177
20. GCCTTAAC  -0.171
21. AGAGATCT  -0.168
22. GGGAGATA  -0.161
23. CGCCATGA  -0.155
24. ATATGGCA  -0.15
25. CGATGGTA  -0.146
26. GCCCAGTA  -0.14
27. TGACTGAA  -0.14
28. AGTCCGAC  -0.14
29. CGTCAACC  -0.137
30. AGGAGATA  -0.134
31. AGGGATGA  -0.133
32. CTATTGCC  -0.131
33. CCTCGCCC  -0.125
34. AGAGACAC  -0.119
35. ACTTCCAG  -0.112
36. CCTCGAGG  -0.112
37. AGTGAGAT  -0.107
38. CAAATGAG  -0.104
39. GTACGAGA  -0.1
40. CCACAGTA  -0.1
41. GGATTCGA  -0.0994
42. GTATCCCA  -0.0951
43. ATTGTCCC  -0.0916
44. GACTTCCC  -0.0878
45. AGATTCCC  -0.0681
46. CATGAGAC  -0.0666
47. AGAGTTTC  -0.0656
48. AGGATGAA  -0.0513
49. AGGAGCGA  -0.0501
50. AAGAGCAA  -0.0457
51. GTATCCTA  -0.0431
52. ACCCTAAC  -0.0425
53. GCCTGCTA  -0.0406
54. AAGGGGAC  -0.0399
55. GATGAGCC  -0.0364
56. TGGATCAA  -0.0363
57. ATATCCTA  -0.0362
58. GAAGCGTA  -0.0311
59. ATGTGTCG  -0.0246
60. ATGTCCGC  -0.0241
61. GTCTCATA  -0.0146
62. AGGAATTG  -0.0124
63. AGAGATAC  -0.0106
64. CGGTGCGA  0.00174
65. AGGATAGA  0.0167
66. CTCTAAGC  0.0215
67. AAATCGGT  0.0224
68. AGACCTAT  0.0227
69. CGGAGACC  0.0297
70. ATTGCAAC  0.0297
71. CAAACAAG  0.0388
72. CCGGTCCA  0.0407
73. ACCGTAAA  0.0422
74. GCCGTAGC  0.045
75. CGGTAGTA  0.0519
76. ACACTCGC  0.0547
77. CTTGTTTC  0.0564
78. AAATGCTT  0.0617
79. CTAATAAA  0.0623
80. AGGAGCCG  0.0636
81. CCGGTCCC  0.0884
82. AAATCGGG  0.0884
83. GCTCTTCC  0.0925
84. GGGATATA  0.0967
85. GCGAGCGC  0.0998
86. ATAGTGCA  0.104
87. GATCTTTA  0.106
88. CGGAGCGC  0.107
89. GATTGAGC  0.109
90. ATTGTTCA  0.112
91. ATAACAAT  0.115
92. GAATACGA  0.118
93. CTAATATA  0.118
94. CTATCCGA  0.119
95. ATTCTGCA  0.124
96. TCTCTTAA  0.126
97. ATAATATG  0.132
98. ATTGTTTG  0.137
99. TAAGCTAA  0.138
100. CGATCGGA  0.142
101. AATATCAT  0.142
102. ATTGTCCA  0.143
103. TGTCCAAA  0.143
104. AGAACAAG  0.143
105. ATATTCCA  0.16
106. CGAGAGAG  0.166
107. ATCCATAA  0.168
108. CGAACACG  0.172
109. AGAACAAT  0.174
110. GCATCGGC  0.176
111. ATATTCCC  0.176
112. ATATCCGC  0.178
113. AACCTCTT  0.178
114. GTGATAAA  0.179
115. AGTCCGAT  0.19
116. CCGTTCAA  0.197
117. ATGACGGA  0.198
118. TCCGTAGA  0.204
119. GTATCGGA  0.208
120. ATAACAAG  0.209
121. CCGAGCCA  0.219
122. ACGAGCCG  0.22
123. ACATCGGA  0.223
124. CGGATCAG  0.224
125. GGATCGGA  0.228
126. ATGTCCGA  0.231
127. AAAGCTTT  0.237
128. CGTCCGAA  0.239
129. ATTGAATA  0.24
130. CCGAGCGA  0.244
131. TAATCGGA  0.248
132. CGGAATGC  0.249
133. GAATCGGC  0.254
134. AGATCCGG  0.263
135. ATTGTTCC  0.267
136. ATAATAAA  0.276
137. ATATCGGA  0.277
138. CGGATATC  0.285
139. AACGGCCG  0.3
140. TCCGTAAA  0.303
141. GTATCCGA  0.304
142. GCATCGGA  0.307
143. AAATCGGA  0.308
144. CGGAGCCG  0.309
145. CGGATCAA  0.318
146. GAATCGGA  0.318
147. CTATCGGA  0.319
148. GCCGTAGA  0.322
149. ATAATATA  0.323
150. ATTGTTTC  0.324
151. TTAATAAA  0.328
152. CGGAGCGA  0.332
153. TGTCCGAA  0.334
154. CGGATAGA  0.338
155. CCGGTCCG  0.338
156. AGATTCCG  0.338
157. GCCGTAAA  0.339
158. CGGATAAC  0.34
159. AGATCGGA  0.34
160. ATATCCGA  0.343
161. AGTCCGAA  0.343
162. ATTGTCCG  0.345
163. ATTGTTCG  0.346
164. AGAACAAA  0.349
165. CCGAGCCG  0.352
166. ATAACAAA  0.357
167. CCGAGCGC  0.361
168. ATGTCCGG  0.373
169. ATATCCGG  0.374
170. ATATTCCG  0.38
171. CGGATATA  0.389
172. CGGAGATA  0.406
